For twelve compounds, Percent Effect results are on record in ChEMBL document CHEMBL3988442, “University of Dundee, Small-Polar-MMV Screening Library” (2021).

For part of these data: Potency and affinity values are given separately.

What all share (design): scale not given: direction of the effect not stated beside the values
Assay [1] deals with Protein translocase subunit SecA (Escherichia coli (strain K12)) (UniProt P10408). Description: Assay to Identify E. coli SecA ATPase Inhibitors. In kind it is functional. The following applies: 30 µM.
Protein translocase subunit SecA (Escherichia coli (strain K12)), sequence (P10408 whole entry): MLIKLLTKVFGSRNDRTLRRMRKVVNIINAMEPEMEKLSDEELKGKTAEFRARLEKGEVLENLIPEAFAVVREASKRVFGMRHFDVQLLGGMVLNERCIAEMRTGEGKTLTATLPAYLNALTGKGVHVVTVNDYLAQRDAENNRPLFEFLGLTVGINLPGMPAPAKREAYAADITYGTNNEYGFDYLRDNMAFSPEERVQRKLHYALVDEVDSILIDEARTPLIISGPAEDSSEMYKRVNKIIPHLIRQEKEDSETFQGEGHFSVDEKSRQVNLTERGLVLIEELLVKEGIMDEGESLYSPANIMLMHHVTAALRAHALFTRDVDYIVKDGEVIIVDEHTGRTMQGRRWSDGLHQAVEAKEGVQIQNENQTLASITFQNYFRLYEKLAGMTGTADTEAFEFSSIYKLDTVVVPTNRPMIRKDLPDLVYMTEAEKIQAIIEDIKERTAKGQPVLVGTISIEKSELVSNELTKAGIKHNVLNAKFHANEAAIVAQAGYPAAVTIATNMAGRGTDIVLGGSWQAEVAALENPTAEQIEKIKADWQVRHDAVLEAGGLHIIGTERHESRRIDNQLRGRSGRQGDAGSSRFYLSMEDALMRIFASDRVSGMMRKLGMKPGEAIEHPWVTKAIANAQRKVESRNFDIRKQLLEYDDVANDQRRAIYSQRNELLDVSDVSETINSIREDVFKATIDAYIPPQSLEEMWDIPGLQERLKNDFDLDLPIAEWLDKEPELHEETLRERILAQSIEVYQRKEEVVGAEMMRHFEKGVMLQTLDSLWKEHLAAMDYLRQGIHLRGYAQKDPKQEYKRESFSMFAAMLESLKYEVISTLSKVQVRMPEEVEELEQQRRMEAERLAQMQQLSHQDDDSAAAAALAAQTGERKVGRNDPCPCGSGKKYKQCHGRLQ
In assay [2] the target is T1, Ubiquitin-activating enzyme e1, putative (Leishmania donovani (strain BPK282A1)) (UniProt E9BSI1).
T1 sequence (whole entry): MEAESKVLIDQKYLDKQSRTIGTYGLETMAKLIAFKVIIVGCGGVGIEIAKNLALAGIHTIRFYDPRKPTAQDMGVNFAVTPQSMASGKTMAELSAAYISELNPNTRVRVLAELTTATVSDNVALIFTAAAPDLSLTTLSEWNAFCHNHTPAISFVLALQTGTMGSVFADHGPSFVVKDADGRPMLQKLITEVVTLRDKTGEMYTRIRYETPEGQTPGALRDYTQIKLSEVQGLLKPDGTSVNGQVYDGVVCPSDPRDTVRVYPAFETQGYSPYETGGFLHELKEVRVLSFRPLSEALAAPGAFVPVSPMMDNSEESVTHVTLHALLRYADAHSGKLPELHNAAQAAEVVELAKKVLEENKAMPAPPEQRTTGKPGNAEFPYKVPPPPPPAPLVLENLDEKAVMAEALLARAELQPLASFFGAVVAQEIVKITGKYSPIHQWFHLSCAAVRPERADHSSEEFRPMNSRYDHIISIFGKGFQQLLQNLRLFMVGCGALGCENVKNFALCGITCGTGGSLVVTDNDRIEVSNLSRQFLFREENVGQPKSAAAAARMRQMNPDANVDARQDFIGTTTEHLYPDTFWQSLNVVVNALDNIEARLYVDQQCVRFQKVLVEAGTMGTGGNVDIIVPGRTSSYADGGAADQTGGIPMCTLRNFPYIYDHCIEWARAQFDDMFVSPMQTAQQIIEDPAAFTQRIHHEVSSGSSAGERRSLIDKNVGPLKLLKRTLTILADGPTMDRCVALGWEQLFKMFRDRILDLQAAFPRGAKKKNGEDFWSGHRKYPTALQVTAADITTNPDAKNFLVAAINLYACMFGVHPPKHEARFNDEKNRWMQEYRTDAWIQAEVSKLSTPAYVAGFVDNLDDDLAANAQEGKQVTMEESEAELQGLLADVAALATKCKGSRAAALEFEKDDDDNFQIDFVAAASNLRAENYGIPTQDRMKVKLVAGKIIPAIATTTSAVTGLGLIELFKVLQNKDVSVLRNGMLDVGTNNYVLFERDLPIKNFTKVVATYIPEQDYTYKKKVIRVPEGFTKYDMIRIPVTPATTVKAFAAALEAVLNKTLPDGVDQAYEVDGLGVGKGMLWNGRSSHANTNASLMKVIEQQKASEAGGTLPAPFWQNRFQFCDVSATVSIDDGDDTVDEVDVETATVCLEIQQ
Description: Leishmania donovani Ubiquitin Activating Enzyme (LdE1). The following applies: 30 µM. In kind it is functional.

Assay [3] addresses Sialic acid-binding Ig-like lectin 9 (Homo sapiens) (UniProt Q9Y336). Description: Hs-Siglec9 ALPHAscreen SOP 20170721. The note with it: 10 µM.
Assay [4] relates to Trypanosoma cruzi. The assay can be described thus: Trypanosoma cruzi phosphomannomutase and mannose-1-phosphate guanylyltransferase assay. The following applies: 10 µM. The class given is functional.
Assay [5] concerns the target T2, Arginase-2, mitochondrial (Homo sapiens) (UniProt P78540).
T2 sequence (whole entry): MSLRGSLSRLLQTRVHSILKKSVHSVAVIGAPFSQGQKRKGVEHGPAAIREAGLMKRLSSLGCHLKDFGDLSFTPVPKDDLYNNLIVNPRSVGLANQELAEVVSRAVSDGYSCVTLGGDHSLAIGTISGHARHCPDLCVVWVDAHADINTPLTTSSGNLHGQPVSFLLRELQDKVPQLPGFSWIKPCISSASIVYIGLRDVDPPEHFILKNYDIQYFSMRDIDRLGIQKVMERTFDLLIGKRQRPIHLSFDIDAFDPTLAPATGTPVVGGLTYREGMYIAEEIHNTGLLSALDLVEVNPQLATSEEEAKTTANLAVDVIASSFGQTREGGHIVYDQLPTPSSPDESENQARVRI
The assay can be described thus: in vitro enzyme assay to detect the production of urea directly proportional to the activity of Arginase II. Note: in the data most compounds retested in dose-response had high values. In kind it is functional. The following applies: 33.3 µM.

Assay [6] has as its target T3, Proteasome subunit beta (Trypanosoma cruzi) (UniProt O96673).
T3 sequence (whole entry): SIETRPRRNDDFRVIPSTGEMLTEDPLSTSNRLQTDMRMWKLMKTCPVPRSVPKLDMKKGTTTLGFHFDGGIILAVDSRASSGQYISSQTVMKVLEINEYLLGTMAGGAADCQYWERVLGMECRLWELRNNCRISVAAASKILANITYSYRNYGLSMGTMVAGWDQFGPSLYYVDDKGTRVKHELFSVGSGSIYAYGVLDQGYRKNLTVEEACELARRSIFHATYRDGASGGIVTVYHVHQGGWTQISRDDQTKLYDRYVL
Description: Trypanosoma cruzi proteasome chymotrypsin-like activity (TcProtChymo) assay. Note: in the data most compounds retested in dose-response had high values. In kind it is functional. The following applies: 9.37 µM.

Assay [7] is filed under the species Homo sapiens. Description: To identify inhibition of the IFN signalling (Jak-Stat) pathway via expression of an eGFP reporter gene under the control of an IFN-stimulated response element (ISRE) containing MxA promoter. The following applies: 30 µM. In kind it is functional. Background: Reporter assays use an easily measured gene product as a stand-in for the process of interest.

Assay [8] has as its target T4, Tyrosyl-tRNA synthetase, putative (Trypanosoma cruzi (strain CL Brener)) (UniProt Q4DSP6).
T4 sequence (whole entry): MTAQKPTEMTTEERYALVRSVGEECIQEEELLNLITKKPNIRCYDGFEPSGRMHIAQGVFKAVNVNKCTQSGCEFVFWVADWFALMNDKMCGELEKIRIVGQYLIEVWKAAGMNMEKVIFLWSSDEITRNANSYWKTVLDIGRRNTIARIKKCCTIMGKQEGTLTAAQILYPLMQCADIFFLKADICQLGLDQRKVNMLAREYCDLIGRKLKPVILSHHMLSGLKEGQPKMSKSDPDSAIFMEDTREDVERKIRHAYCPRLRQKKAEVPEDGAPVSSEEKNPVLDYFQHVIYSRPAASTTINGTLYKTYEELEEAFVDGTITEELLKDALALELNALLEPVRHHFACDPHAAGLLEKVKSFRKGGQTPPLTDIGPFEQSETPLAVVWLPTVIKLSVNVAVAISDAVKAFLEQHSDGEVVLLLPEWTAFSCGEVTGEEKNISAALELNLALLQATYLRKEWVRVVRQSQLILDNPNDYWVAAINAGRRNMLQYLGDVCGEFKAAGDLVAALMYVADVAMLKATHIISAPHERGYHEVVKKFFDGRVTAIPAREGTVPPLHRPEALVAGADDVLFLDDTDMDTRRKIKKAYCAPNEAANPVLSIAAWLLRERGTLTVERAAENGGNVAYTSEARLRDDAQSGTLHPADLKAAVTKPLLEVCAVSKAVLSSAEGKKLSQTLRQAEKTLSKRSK
The assay can be described thus: Trypanosoma cruzi tyrosyl tRNA synthetase (TcYRS) _High Tyrosine SOP. Note: in the data most compounds retested in dose-response had high values. In kind it is functional. The note with it: 30 µM.

The target in assay [9] is T4, Tyrosyl-tRNA synthetase, putative (Trypanosoma cruzi (strain CL Brener)). Description: Trypanosoma cruzi tyrosyl tRNA synthetase (TcYRS) SOP. In kind it is functional. The note with it: 30 µM.
The target in assay [10] is Chromo domain-containing protein 1 (Saccharomyces cerevisiae (strain ATCC 204508 / S288c) (Baker's yeast)) (UniProt P32657). The assay can be described thus: ScCHD-1 Enzyme Inhibition Assay. Note: in the data most compounds retested in dose-response had high values. The note with it: 30 µM. In kind it is functional.
Chromo domain-containing protein 1 (Saccharomyces cerevisiae (strain ATCC 204508 / S288c) (Baker's yeast)), sequence (P32657 whole entry, the tested form may be a part): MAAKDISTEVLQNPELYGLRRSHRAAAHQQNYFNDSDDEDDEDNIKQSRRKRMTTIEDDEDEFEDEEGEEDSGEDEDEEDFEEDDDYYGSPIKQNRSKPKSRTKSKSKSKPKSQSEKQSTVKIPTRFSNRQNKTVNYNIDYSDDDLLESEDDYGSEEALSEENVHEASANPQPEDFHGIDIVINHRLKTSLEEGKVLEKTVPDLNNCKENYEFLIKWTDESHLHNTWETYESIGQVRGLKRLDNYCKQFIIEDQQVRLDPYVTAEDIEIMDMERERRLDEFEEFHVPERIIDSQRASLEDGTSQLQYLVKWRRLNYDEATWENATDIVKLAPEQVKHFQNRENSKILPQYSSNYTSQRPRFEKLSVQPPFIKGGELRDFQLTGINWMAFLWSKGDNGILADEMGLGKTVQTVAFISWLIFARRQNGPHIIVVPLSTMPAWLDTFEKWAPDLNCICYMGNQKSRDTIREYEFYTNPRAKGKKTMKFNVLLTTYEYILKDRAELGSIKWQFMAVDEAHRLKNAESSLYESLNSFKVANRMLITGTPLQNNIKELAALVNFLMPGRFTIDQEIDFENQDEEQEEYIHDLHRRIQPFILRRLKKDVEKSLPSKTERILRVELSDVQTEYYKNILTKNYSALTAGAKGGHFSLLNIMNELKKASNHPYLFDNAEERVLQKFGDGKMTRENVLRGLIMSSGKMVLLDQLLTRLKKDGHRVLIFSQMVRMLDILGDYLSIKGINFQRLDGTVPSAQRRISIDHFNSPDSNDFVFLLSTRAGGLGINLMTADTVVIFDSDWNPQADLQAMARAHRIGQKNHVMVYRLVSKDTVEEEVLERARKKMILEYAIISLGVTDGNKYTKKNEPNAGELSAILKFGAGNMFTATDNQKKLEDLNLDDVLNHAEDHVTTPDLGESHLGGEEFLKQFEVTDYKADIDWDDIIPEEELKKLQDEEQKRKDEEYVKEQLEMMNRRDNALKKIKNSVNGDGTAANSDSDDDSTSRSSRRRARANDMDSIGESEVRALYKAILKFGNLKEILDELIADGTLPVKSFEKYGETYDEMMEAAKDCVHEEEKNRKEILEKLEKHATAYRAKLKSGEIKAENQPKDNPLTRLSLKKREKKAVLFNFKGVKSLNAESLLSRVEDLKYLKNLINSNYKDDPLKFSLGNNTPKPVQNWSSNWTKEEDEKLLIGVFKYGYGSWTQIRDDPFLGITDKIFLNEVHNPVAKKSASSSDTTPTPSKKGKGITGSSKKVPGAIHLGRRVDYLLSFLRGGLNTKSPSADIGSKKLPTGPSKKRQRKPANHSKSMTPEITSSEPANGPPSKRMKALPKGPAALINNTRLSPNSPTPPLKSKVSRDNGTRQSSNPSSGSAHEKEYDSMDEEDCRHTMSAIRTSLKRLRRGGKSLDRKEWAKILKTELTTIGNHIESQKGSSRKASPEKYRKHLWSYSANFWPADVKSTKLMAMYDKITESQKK

Sialic acid-binding Ig-like lectin 9 (Homo sapiens), sequence (Q9Y336 whole entry): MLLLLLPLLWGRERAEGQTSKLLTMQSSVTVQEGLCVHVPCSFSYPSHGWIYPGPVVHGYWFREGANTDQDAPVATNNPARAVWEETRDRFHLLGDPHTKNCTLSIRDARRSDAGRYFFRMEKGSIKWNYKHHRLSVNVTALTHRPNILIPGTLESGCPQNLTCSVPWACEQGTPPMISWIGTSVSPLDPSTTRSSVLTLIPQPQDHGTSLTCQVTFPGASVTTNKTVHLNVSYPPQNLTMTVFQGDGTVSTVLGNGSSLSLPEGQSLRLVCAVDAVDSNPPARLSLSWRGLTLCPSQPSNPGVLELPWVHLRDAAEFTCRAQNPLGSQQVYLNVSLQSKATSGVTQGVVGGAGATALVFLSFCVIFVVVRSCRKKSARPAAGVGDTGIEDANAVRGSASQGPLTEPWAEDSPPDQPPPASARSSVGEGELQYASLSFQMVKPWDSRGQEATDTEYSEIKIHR

For the compound `Cn1c(CN2CCCC2c2noc(C3CC3)n2)cc(=O)n(C)c1=O` (stereo not given), the Percent Effect in assay [1] was -8.17%; in [2], 2.67%; in assay [3], -1.87%; in [4], -3.01%; in assay [5], -3.99%; in assay [6] it was 5.85%. Also, the Percent Effect was 13.9% in [7], 0.526% in assay [8], 0% in assay [9] and -5.06% in assay [10].

For `CS(=O)(=O)NCC1CCCN(C(=O)COCc2ccccc2)C1` (stereo not given), the Percent Effect in assay [1] was -1.97%; in [2], 15.4%; in assay [3], -3.29%; in [4], 4.41%; in assay [5], 6.56%; in [6], 1.96%. The Percent Effect is 17.6% in assay [7], 0.478% in assay [8], 20.5% in assay [9] and -5.38% in assay [10].

On to `COc1cc(C)nc(N2CCN(C(=O)COCC(F)(F)F)CC2)n1`, for which the Percent Effect in [1] is -3.6%; in assay [2], 7.69%; in assay [3], -1.63%; in assay [4], -1.22%; in assay [5] it was 1.64%; in assay [6], 3.16%. Also, the Percent Effect in [7] was 22.4%; in [8], 4.31%; in assay [9], 8.43%; in [10] it was -3.52%.

`Cn1ccnc1CN1CCOCC(Cc2ccccn2)C1` (stereo not given): the Percent Effect in [1] was -3.37%; in assay [2] it was 6.67%; in assay [3] it was 0.649%; in [4] it was -4.14%; in assay [5] it was 5.75%; in assay [6], 11.3%. The Percent Effect was 8.81% in assay [7], 1.06% in [8], 10% in assay [9] and -19.9% in assay [10].

`Cn1cc(CN2CCCC23CCN(C(=O)c2cccn2C)CC3)cn1`: the Percent Effect in assay [1] was -1.03%; in assay [2] it was -6.49%; in [3], -3.73%; in assay [4], -0.876%; in [5] it was -2.43%; in assay [6], -0.441%. The Percent Effect in assay [7] was -15.7%; in assay [8], -0.526%; in assay [9], 0%; in [10], -0.154%.

`Cc1ccc(-c2nc(CN3CCn4c(nnc4C4CC4)C3)co2)cc1`: the Percent Effect in assay [1] was -5.43%; in assay [2], -5.33%; in assay [3], -0.413%; in [4], -1.41%; in assay [5] it was 0%; in assay [6], 9.92%. In addition, the Percent Effect in assay [7] was -8.93%; in assay [8] it was 6.84%; in assay [9] it was 12.8%; in assay [10], -6.77%.

On to `Cn1cc(CN2CCC3(CC2)CC(c2ccncc2)C(=O)N3)cn1` (stereo not given), for which the Percent Effect is -3% in assay [1]; 6.49% in assay [2]; -3.92% in [3]; -5.36% in assay [4]; 2.02% in assay [5]; 16.7% in assay [6]. In addition, the Percent Effect was -2.28% in [7], 3.68% in assay [8], 10.3% in [9] and -1.42% in assay [10].

With `Cc1cccc(CN2CCC3(CCN(c4ccccn4)C3)C2=O)c1` (stereo not given), the Percent Effect was -2.21% in [1]; 16.9% in assay [2]; 0.691% in [3]; 3% in [4]; -0.913% in [5]; 14% in assay [6]. Moreover, the Percent Effect in [7] was 11.4%; in [8] it was 10.6%; in assay [9] it was 12.5%; in [10], -5.26%.

For `O=C(CCOc1ccc(Cl)cc1)N1CCN(c2cnccn2)CC1`, the Percent Effect in assay [1] was -5.29%; in assay [2], 18.2%; in [3] it was 5.24%; in assay [4], -0.746%; in assay [5] it was 0.615%; in [6] it was 10.2%. Besides, the Percent Effect in [7] was 25.2%; in assay [8] it was 9.8%; in assay [9], 21.2%; in [10] it was -8.03%.

Take `COc1cccc(CN2CCCC3(CCN(C(=O)[C@H]4CCCO4)C3)C2)c1` (stereo not given in full): the Percent Effect was -5.07% in [1]; 3.9% in [2]; -0.211% in [3]; -0.75% in assay [4]; 3.65% in assay [5]; 4.55% in assay [6]. In addition, the Percent Effect is 0.637% in [7], 12.6% in [8], 15% in [9] and -10.7% in assay [10].

As for `CNc1cc(N2CCCC2CNCc2cnc(C)cn2)ncn1` (stereo not given), the Percent Effect was -4.22% in assay [1]; 0% in assay [2]; -3.13% in assay [3]; 1.78% in assay [4]; 6.15% in [5]; 2.47% in assay [6]. Besides, the Percent Effect was found to be 21.4% in [7], 2.39% in assay [8], 1.21% in [9] and 2.01% in assay [10].

With `CN(C)C(=O)N1C[C@H]2CCC[C@@]2(COc2ccccn2)C1`, the Percent Effect is -6.8% in [1]; 6.49% in [2]; -3.98% in assay [3]; -4.58% in assay [4]; -6.07% in assay [5]; 10.9% in [6]. The Percent Effect is 6.85% in assay [7], -0.526% in assay [8], 5.13% in assay [9] and -2.37% in assay [10].
